From PubChem BioAssay (EPA / NIEHS)
The source made the active and inactive calls. How the source made its calls: active means hit-call score of the fitted dose curve at least 0.9, where 1 is the maximum; inactive means score below 0.9.

Experiments:
[1] = ATG_GLI_CIS: Attagene CIS-FACTORIAL HepG2 Assay for human Zinc Finger Protein GLI1 (AID 2282945); conditions: HepG2, Attagene cis-factorial reporter mRNA, GLI element; actives raise or lower the signal
Summary of the method: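 HepG2 cells transiently transfected with cis-promoter multiplexed reporter units report endogenous transcription factor activity. After 24 h chemical exposure, reporter mRNA was quantified by RT-PCR, 6-FAM labelling, HpaI digestion and capillary electrophoresis, with bidirectional fitting against DMSO.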

[2] = ATG_ISRE_CIS: Attagene CIS-FACTORIAL HepG2 Assay for human Interferon Regulatory Factor 1 (IRF1) binding to an Interferon-Stimulated Response Element (ISRE) (AID 2282948); conditions: HepG2 ISRE cis-reporter (Attagene), mRNA transcription readout; actives raise or lower the signal
Summary of the method: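 Quantitation relies on labelled RT-PCR fragments separated by capillary electrophoresis. Human HepG2 cells bearing cis-promoter reporter constructs were treated 24 h; DMSO served as baseline for bidirectional fitting.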

[3] = ATG_M_32_CIS: Attagene CIS-FACTORIAL HepG2 Assay for M32 Transcription Factor (Internal Marker) (AID 2282949); conditions: HepG2 Attagene cis-factorial M32 reporter, mRNA; actives raise or lower the signal;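 further: background control marker of the multiplexed CIS panel rather than a real target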
Summary of the method: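 Fluorescent capillary electrophoresis peaks of HpaI-digested, FAM-labelled RT-PCR reporter products give the signal. Source: transiently transfected human liver HepG2 cells, 24 h after chemical dosing; bidirectional fitting against DMSO.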

[4] = ATG_M_06_CIS: Attagene CIS-FACTORIAL HepG2 Assay for M06 Transcription Factor (Internal Marker) (AID 2282950); conditions: HepG2 Attagene CIS-FACTORIAL M06 internal marker reporter; actives raise or lower the signal
Summary of the method: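 Read-out is fluorescence of labelled reporter cDNA fragments resolved by capillary electrophoresis after RT-PCR. Cells: HepG2 carrying transfected cis-promoter reporter units, treated 24 h. Gain or loss of signal fitted relative to DMSO.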

[5] = molecular target: Hypoxia-inducible factor 1-alpha (Homo sapiens) (UniProt Q16665); assay: ATG_HIF1a_CIS: Attagene CIS-FACTORIAL HepG2 Assay for human Hypoxia Inducible Factor 1 (HIF1A) (AID 2282951); conditions: HepG2 Attagene cis-factorial HIF1a reporter transcription; actives raise or lower the signal
Sequence of Hypoxia-inducible factor 1-alpha (Homo sapiens) (Q16665 whole entry, looked up): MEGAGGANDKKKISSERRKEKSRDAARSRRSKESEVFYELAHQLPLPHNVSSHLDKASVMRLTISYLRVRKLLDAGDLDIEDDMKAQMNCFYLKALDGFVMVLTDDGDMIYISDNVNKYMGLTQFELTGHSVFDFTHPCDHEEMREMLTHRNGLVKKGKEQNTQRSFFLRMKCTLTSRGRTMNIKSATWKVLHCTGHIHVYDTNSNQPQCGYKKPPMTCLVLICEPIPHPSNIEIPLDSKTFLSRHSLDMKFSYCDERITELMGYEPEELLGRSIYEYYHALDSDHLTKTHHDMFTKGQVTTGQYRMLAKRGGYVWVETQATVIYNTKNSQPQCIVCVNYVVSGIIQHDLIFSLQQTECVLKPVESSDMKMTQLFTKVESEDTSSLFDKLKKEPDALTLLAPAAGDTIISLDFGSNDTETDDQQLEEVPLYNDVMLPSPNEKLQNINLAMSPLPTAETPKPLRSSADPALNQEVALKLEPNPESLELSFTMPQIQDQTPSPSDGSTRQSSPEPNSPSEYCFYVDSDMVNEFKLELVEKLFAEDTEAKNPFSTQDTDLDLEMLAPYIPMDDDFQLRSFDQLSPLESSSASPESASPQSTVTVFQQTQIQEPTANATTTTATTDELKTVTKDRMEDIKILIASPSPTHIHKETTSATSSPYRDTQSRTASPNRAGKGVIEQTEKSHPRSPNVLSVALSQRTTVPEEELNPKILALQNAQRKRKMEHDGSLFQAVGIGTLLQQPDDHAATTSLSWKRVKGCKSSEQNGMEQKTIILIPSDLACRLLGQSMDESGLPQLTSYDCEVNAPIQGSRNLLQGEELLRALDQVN
Summary of the method: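 Measures endogenous transcription-factor activity through cis-regulated reporter mRNA in HepG2. Cells dosed 24 h; transcripts quantified by RT-PCR with 6-FAM-labelled products separated by capillary electrophoresis; DMSO serves as negative control.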

[6] = molecular target: Hepatocyte nuclear factor 6 (Homo sapiens) (UniProt Q9UBC0); assay: ATG_HNF6_CIS: Attagene CIS-FACTORIAL HepG2 Assay for human Hepatocyte Nuclear Factor 6 (HNF6) (AID 2282952); conditions: HepG2 Attagene cis-factorial HNF6 reporter transcription; actives raise or lower the signal
Sequence of Hepatocyte nuclear factor 6 (Homo sapiens) (Q9UBC0 whole entry, looked up): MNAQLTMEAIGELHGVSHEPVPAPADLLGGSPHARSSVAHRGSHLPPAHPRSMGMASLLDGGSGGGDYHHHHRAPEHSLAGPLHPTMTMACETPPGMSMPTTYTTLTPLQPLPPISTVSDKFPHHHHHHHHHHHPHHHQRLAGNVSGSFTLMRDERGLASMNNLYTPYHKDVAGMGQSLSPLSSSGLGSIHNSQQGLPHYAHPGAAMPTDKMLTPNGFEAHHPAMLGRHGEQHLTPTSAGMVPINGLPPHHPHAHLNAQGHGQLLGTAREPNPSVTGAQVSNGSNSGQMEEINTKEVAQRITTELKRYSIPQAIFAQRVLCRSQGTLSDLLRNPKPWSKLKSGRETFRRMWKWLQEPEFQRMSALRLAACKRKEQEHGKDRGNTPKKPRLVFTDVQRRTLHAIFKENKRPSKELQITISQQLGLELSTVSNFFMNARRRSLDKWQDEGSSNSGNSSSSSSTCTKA
Summary of the method: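 HepG2, transient MRTU transfection (cis promoters); 24 h chemical exposure; total RNA → oligo(dT) RT → PCR → 6-FAM labelling → HpaI cut → CE; bidirectional fit vs DMSO.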

[7] = molecular target: Heat shock factor protein 1 (Homo sapiens) (UniProt Q00613); assay: ATG_HSE_CIS: Attagene CIS-FACTORIAL HepG2 Assay for human Heat Shock Transcription Factor 1 (HSE) (AID 2282953); conditions: HepG2 HSE cis-reporter, Attagene RNA transcription; actives raise or lower the signal
Sequence of Heat shock factor protein 1 (Homo sapiens) (Q00613 whole entry, looked up): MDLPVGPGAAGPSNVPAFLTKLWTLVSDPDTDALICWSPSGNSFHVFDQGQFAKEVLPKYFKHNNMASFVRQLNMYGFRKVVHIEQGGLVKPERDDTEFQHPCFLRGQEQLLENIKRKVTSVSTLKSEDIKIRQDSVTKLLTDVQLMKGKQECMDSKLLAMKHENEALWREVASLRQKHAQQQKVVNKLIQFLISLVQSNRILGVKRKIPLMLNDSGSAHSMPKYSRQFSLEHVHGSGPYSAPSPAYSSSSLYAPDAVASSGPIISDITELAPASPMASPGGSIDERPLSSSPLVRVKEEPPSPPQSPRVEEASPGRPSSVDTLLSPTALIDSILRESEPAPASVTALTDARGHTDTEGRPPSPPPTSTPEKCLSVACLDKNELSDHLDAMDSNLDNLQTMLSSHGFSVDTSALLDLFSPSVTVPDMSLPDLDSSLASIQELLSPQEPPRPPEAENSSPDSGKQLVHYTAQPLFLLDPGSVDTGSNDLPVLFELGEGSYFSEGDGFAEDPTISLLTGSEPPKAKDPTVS
Summary of the method: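 HepG2, transient MRTU transfection, cis-promoter reporters (endogenous TF activity). 24 h compound. RNA → oligo(dT) RT → PCR → 6-FAM primer extension → HpaI cut → CE. Bidirectional fit vs DMSO.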

[8] = ATG_MRE_CIS: Attagene CIS-FACTORIAL HepG2 Assay for human Metal Responsive Element (MRE) (AID 2282954); conditions: HepG2 MRE cis-reporter transcription, Attagene multiplex; actives raise or lower the signal
Summary of the method: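 Step one: transfect HepG2 with cis-regulated reporter units. Step two: dose 24 h. Step three: isolate RNA, RT-PCR, 6-FAM label, HpaI digest, capillary electrophoresis. Fit bidirectionally to DMSO.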

[9] = ATG_PBREM_CIS: Attagene CIS-FACTORIAL HepG2 Assay for human Phenobarbital-responsive Enhancer Module (PBREM) (AID 2282955); conditions: HepG2 PBREM cis-reporter, Attagene multiplexed transcription; actives raise or lower the signal
Summary of the method: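 Fluorescence of labelled reporter cDNA fragments, resolved by capillary electrophoresis, gives mRNA induction in transfected HepG2 cells treated for 24 h; DMSO serves as negative control and baseline.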

[10] = molecular target: Paired box protein Pax-6 (Homo sapiens) (UniProt P26367); assay: ATG_Pax6_CIS: Attagene CIS-FACTORIAL HepG2 Assay for human Paired Box 6 (PAX6) (AID 2282956); conditions: HepG2 CIS-FACTORIAL PAX6 reporter transcription, RNA readout; actives raise or lower the signal
Sequence of Paired box protein Pax-6 (Homo sapiens) (P26367 whole entry, looked up): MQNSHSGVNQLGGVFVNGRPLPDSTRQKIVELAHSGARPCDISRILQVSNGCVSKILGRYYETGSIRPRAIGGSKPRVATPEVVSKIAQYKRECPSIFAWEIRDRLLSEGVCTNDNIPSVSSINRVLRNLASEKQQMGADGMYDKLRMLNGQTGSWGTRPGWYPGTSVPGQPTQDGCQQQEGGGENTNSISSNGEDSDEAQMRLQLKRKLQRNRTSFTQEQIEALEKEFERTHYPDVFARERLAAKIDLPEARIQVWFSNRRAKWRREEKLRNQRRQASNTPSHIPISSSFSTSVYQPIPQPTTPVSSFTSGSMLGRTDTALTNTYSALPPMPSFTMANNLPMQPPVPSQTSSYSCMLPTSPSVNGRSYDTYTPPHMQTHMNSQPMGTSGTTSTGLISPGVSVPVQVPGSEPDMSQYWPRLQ
Summary of the method: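 After twenty-four hours of chemical exposure, transfected HepG2 cells are harvested for RNA. Cis-promoter reporter transcripts are amplified, fluorescently labelled and sized by capillary electrophoresis, with gain and loss of signal scored against DMSO.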

[11] = ATG_PXRE_CIS: Attagene CIS-FACTORIAL HepG2 Assay for human Pregnane X Receptor Element (PXRE) (AID 2282957); conditions: HepG2 Attagene CIS-FACTORIAL PXRE reporter, mRNA; actives raise or lower the signal
Summary of the method: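 Transfect HepG2 with MRTUs (cis promoter elements); dose chemical, incubate 24 h; isolate RNA, RT with oligo(dT), PCR, 6-FAM label, HpaI cut, CE. Gain/loss fit vs DMSO.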

[12] = ATG_PPRE_CIS: Attagene CIS-FACTORIAL HepG2 Assay for human Peroxisome Proliferator-activated Response Element (PPRE) (AID 2282958); conditions: HepG2 PPRE cis-element reporter, Attagene transcription factor profiling; actives raise or lower the signal
Summary of the method: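 Cells are first transfected transiently with the multiplexed reporter library, then dosed for 24 h. Total RNA is reverse-transcribed, amplified, fluorescently end-labeled and HpaI-cut before capillary electrophoresis; activity is fitted bidirectionally against DMSO controls.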

[13] = ATG_RORE_CIS: Attagene CIS-FACTORIAL HepG2 Assay for human RAR-related Orphan Receptor Element (RORE) (AID 2282959); conditions: HepG2 Attagene cis-factorial RORE reporter, mRNA; actives raise or lower the signal
Summary of the method: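 Cells were HepG2 carrying transfected cis-regulated reporter constructs, dosed for 24 hours. Total RNA was reverse-transcribed and reporter cDNA amplified, fluorescently labeled and sized by capillary electrophoresis. Activity was fitted bidirectionally relative to DMSO.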

[14] = ATG_Sox_CIS: Attagene CIS-FACTORIAL HepG2 Assay for human SRY-box transcription factor (SOX) (AID 2282960); conditions: HepG2 Attagene cis-factorial SOX reporter, mRNA; actives raise or lower the signal
Summary of the method: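 Transient MRTU transfection of HepG2; 24 h compound incubation; TriZol RNA, oligo(dT) RT, PCR, 6-FAM primer extension, HpaI cut, CE. Bidirectional fit, DMSO = baseline.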

[15] = molecular target: Transcription factor Sp1 (Homo sapiens) (UniProt P08047); assay: ATG_Sp1_CIS: Attagene CIS-FACTORIAL HepG2 Assay for human Specificity Protein 1 (Sp1) (AID 2282961); conditions: HepG2 Sp1 cis-reporter transcription, actives raise or lower the signal
Sequence of Transcription factor Sp1 (Homo sapiens) (P08047 whole entry, looked up): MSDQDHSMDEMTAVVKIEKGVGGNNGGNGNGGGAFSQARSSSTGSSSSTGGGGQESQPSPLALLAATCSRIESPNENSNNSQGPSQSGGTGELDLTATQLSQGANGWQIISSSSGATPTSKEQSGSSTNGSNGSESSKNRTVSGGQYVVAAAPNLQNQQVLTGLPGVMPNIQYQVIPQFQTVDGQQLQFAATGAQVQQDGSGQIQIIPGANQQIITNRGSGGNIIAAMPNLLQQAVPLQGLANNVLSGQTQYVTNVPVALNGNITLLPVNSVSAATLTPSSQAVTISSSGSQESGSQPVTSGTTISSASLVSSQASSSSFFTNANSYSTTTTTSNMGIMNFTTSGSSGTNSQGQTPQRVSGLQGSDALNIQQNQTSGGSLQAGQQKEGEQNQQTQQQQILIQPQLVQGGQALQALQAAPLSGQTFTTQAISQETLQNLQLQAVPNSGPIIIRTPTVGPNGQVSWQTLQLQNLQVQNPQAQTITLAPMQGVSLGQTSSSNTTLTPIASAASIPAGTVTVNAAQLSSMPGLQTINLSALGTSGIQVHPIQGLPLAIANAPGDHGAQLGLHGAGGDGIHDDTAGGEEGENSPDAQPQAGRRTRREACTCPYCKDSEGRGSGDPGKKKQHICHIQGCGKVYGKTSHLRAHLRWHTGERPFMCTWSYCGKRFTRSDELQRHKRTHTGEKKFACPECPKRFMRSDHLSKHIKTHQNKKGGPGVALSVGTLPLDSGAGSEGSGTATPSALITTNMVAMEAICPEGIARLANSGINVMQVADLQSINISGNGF
Summary of the method: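 Endogenous Sp1 activity was gauged in human liver HepG2 cells bearing transfected reporter units under a cis-regulating promoter. After 24 h dosing, reporter mRNA was quantified by RT-PCR with capillary electrophoresis, and activity fitted bidirectionally versus DMSO.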

[16] = ATG_SREBP_CIS: Attagene CIS-FACTORIAL HepG2 Assay for human Sterol Regulatory Element Binding (SREBP) (AID 2282962); conditions: HepG2 Attagene cis-factorial SREBP reporter, mRNA; actives raise or lower the signal
Summary of the method: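 Twenty-four hours after chemical dosing of transfected HepG2 cultures, reporter RNA was converted to cDNA, amplified, end-labelled with 6-FAM and resolved by capillary electrophoresis. Responses were fitted relative to DMSO.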

[17] = ATG_TA_CIS: Attagene CIS-FACTORIAL HepG2 Assay for human TA Basal Promoter (AID 2282964); conditions: HepG2 Attagene CIS-factorial TA basal promoter reporter; actives raise or lower the signal
Summary of the method: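 Read-out: fluorescent reporter-transcript fragments resolved by capillary electrophoresis after RT-PCR and HpaI digestion. Source: HepG2 cells carrying transiently transfected multi-reporter cis constructs, treated 24 h. Endpoint fitted bidirectionally relative to DMSO.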

[18] = ATG_GRE_CIS: Attagene CIS-FACTORIAL HepG2 Assay for human Glucocorticoid Response Elements (GRE) (AID 2282947); conditions: HepG2 GRE cis-reporter, Attagene multiplex mRNA; actives raise or lower the signal
Summary of the method: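 Following 24 h chemical exposure of transiently transfected HepG2 cells, total RNA was reverse-transcribed and reporter cDNA amplified, fluorescently labelled and sized by capillary electrophoresis. Signal gain or loss was fitted relative to DMSO vehicle.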

[19] = molecular target: Signal transducer and activator of transcription 3 (Homo sapiens) (UniProt P40763); assay: ATG_STAT3_CIS: Attagene CIS-FACTORIAL HepG2 Assay for human Signal Transducer and Activator of Transcription 3 (STAT3) (AID 2282963); conditions: HepG2, Attagene cis-factorial STAT3 reporter transcription; actives raise or lower the signal
Sequence of Signal transducer and activator of transcription 3 (Homo sapiens) (P40763 whole entry, looked up): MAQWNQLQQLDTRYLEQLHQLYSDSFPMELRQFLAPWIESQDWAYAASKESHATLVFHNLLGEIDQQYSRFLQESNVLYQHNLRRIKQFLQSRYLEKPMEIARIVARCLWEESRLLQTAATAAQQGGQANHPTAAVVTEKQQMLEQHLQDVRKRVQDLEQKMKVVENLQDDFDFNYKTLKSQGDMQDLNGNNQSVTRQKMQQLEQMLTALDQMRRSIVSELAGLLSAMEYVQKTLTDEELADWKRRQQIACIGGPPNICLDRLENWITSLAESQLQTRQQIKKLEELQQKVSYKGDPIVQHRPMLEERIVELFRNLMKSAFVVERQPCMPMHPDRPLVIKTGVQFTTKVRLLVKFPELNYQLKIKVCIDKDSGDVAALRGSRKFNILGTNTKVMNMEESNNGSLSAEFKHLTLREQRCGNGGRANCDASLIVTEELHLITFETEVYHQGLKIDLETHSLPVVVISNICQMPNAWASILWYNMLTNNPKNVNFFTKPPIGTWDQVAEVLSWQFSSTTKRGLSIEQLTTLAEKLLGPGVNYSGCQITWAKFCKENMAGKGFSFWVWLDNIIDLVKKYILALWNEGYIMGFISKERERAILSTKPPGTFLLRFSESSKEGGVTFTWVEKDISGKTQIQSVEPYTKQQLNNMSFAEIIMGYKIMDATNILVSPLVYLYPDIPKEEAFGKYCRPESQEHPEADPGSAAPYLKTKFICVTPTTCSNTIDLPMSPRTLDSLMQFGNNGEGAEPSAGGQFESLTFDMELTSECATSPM
Summary of the method: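 Transcript-level reporter assay. HepG2 transient MRTU transfection, 24 h exposure, fluorescence detection after RT-PCR and CE; DMSO baseline.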

Measured: AC50

CC(C)=CC(=O)O
active: [11] 99.5 µM
not listed: [18] | [19]
inactive: all other assays above

C=CCOCC(O)CO (configuration not stated)
not listed: [5] | [12]
inactive: all other assays above

CCCCCCCCCO
not listed: [5] | [6] | [12] | [13]
inactive: all other assays above

OCCN1CCOCC1
not listed: [18]
inactive: all other assays above

CCCc1ccc(N)cc1
not listed: [18]
inactive: all other assays above

CC(C)=CCCC(C)=CC(=O)O
active: [11] 29.8 µM
not listed: [5] | [9] | [12]
inactive: all other assays above

COC(=O)C(C)Oc1ccc(Oc2ncc(C(F)(F)F)cc2Cl)cc1 (configuration not stated)
active: [8] 100 µM | [9] 77.7 µM | [11] 14.1 µM | [12] 34.3 µM | [13] 64.6 µM
not listed: [18]
inactive: all other assays above

NC(=O)c1c(Cl)cccc1Cl
active: [11] 0.104 µM
not listed: [18]
inactive: all other assays above
